Spn DPM-DC inh – blocks S. pneumoniae diphosphomevalonate decarboxylase | purified DPM-DC, PK/LDH coupled NADH fluorescence | calls only at 10 µM | 65,000 compounds, 0.49% hits | AID 556;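 active = the 320 compounds with the highest percent inhibition in the single-dose primary screen, excluding strongly autofluorescent ones, cut at about 32% in these data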;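 note: kinetic rate of NADH fluorescence loss reporting ADP formed by the decarboxylase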
Abs 340nm – compounds absorbing at 340 nm | compound absorbance at 340 nm, fold over control | fold change at 10 µM | 65,000 tested, under 10 active | AID 708;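 active = at 10 µM dose, initial 340 nm absorbance at least 2 fold that of control wells; inactive = change under 2 fold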;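 note: initial absorbance extrapolated from kinetic A340 decline of NADH oxidation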
NADH coupling – inhibition of NAD/NADH coupling enzymes, library profiling; 65,000 compounds, 0.02% hits; coupled PK/LDH NADH assays, four targets; IC50, µM (top dose mostly 10 µM), inactives show top-dose inhibition;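 active = single-dose screening hits from any of four coupled enzyme assays that gave an IC50 when retested across doses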;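 note: the DPM-DC format reads NADH fluorescence rather than 340 nm absorbance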
MK inhibit – blocks S. pneumoniae mevalonate kinase; 65,000 compounds, 0.48% hits; inhibition, % at 10 µM; AID 555; purified MK, PK/LDH-coupled NADH absorbance 340 nm;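 active = ranked among the strongest by inhibition in the single 10 µM screen, a fixed top-ranked set picked for dose follow-up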
Spn PMK inh – inhibitors of Streptococcus pneumoniae phosphomevalonate kinase. purified PMK, PK/LDH-coupled NADH absorbance 340 nm. inhibition, % at 10 µM. 65,000 compounds, 0.49% hits;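 active = top-ranked compounds by inhibition in the single 10 µM screen, taking a fixed number of the strongest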;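 note: 0% = full reaction with DMSO carrier and 100% = background rate without enzyme reaction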
Autofluor 339 – intrinsic fluorescence of library compounds, ex339/em460 – biochemical, MLSMR library, data from DPM-DC assay, artefact control, profiling panel | AID 709 | 65,000 compounds, 5.5% hits | compound autofluorescence, ex339/em460 nm, NADH buffer; active compounds read high; 1 = no-compound wells, NADH background | fluorescence fold increase at 10 µM;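 active = at 10 µM, mean starting fluorescence two-fold or more over control wells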;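 note: signal is the first read of a kinetic run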
Numbers without * were called inactive; i = inactive; · = not tested or not shown; + = active, no number. In the library only some 6.3% were active in any assay of this set; here they are far more common.

SMILES | Spn DPM-DC inh | Abs 340nm | NADH coupling | MK inhibit | Spn PMK inh | Autofluor 339
COc1ccc(C2C(C#N)=C(SC)NC3=C2C(=O)CC(C)(C)C3)cc1 (stereo not drawn) | i | 1.1 | 4% | 4 | 3 | 1.1
CCOC(=O)c1sc(NCCNc2nc(C)c(C(=O)OCC)s2)nc1C | i | 1.1 | 1% | 2 | 2 | 1.1
CCN1CCCC1Cn1cnc2c([nH]c3cccc(Cl)c32)c1=O (stereo not drawn) | i | 1 | 6% | 9 | 4 | 2.2*
COc1ccc2c(c1)-c1ccccc1S(=O)(=O)N2C(C)=O | + | 1 | 15% | 0 | 7 | 3.6*
Cn1c(NC(=O)c2ccco2)c(-c2ccccc2)c(=O)c2ccccc21 | i | 1.1 | 9% | 10 | 8 | 0.94
COc1ccc(-c2nc(N)nc(C)c2Oc2ccccc2Br)c(O)c1 | i | 1 | 4% | 0 | 0 | 1.1
Cc1ccc(-c2oc3ccccc3c(=O)c2O)cc1 | i | 1 | 3% | 7 | 8 | 1.4
c1ccc2nc3c(nc2c1)c1ccccc1n3CCN1CCOCC1 | i | 1.1 | 2% | 5 | 2 | 1.2
CCOc1ccc2nc(NCCCNS(=O)(=O)c3ccccc3)c(C#N)cc2c1 | i | 1.1 | 10% | 4 | 10 | 2.3*
CC(C)OCCCn1c(-c2ccco2)nc2nc3ccccc3nc21 | · | 1.1 | 8% | 8 | 7 | 3.8*
Cc1ccc(OCC(=O)N2CCN(C(=O)CCC3CCCC3)CC2)cc1 | i | 0.99 | 10% | 6 | 9 | 1
CCNc1cc2oc(=O)c(CN3CCOCC3)c(C)c2cc1C | · | 1.1 | 7% | 0 | 13 | 2.2*
CC1(C)Cc2ccccc2C(N)=C1C#N | i | 1 | 1% | 3 | 0 | 1
CC(=O)Nc1ccc(S(=O)(=O)NCc2csc(C)n2)cc1 | i | 0.98 | 10% | 7 | 23 | 1.1
CCC(C)(C)n1nnnc1CN(Cc1cccs1)Cc1cc2cc(OC)ccc2[nH]c1=O | i | 1 | 7% | 9 | 8 | 1.7
O=S(=O)(Nc1cccc2ncccc12)c1cccs1 | + | 0.99 | 6% | 0 | 16 | 1.1
COc1cccc(CNC(=O)c2ccccc2N)c1 | · | 1 | 6% | 7 | 5 | 3.9*
CN1CCc2cc3c(c4c2C1CC41CCC(=NO)CC1)OCO3 (stereo not drawn) | i | 1 | 13% | 12 | 7 | 1.8
O=C(C1CCCN(Cc2cccnc2)C1)N1CCCCC1 (stereo not drawn) | i | 1 | 17% | 45* | 5 | 1.1
CCOC(=O)Nc1nnc(CCc2ccccc2)s1 | i | 1.1 | 8% | 7 | 9 | 2.6*
Cn1c(NC(=O)c2cccs2)c(-c2cccs2)c(=O)c2ccccc21 | i | 1.1 | 6% | 11 | 7 | 1.1
CC(=O)N=c1cccc(NC(C)=O)n1O | i | 1.1 | 2% | 0 | 6 | 1.1
CCOc1ccc(S(=O)(=O)Nc2ccccc2C(=O)Nc2ccccc2N2CCOCC2)cc1 | i | 0.99 | 2% | 1 | 10 | 1
CCc1ccc(OCc2nnc(SCC(=O)NCc3ccco3)o2)cc1 | i | 1 | 9% | 0 | 26* | 0.99
CCCOc1ccc2c(C)c(CC(=O)OC)c(=O)oc2c1 | · | 1.1 | 8% | 9 | 6 | 3.7*
SMILES | Spn DPM-DC inh | Abs 340nm | NADH coupling | MK inhibit | Spn PMK inh | Autofluor 339
CCOc1ccc2oc(-c3ccccc3)c(C(=O)N3CCN(C)CC3)c2c1 | · | 1.1 | 0% | 0 | 0 | 2.2*
COCCn1c(SCC(=O)NCc2ccc3c(c2)OCO3)nnc1-c1c[nH]c2ccccc12 | i | 1 | 2% | 3 | 3 | 1.1
CCOC(=O)c1cc2c(=O)n3ccccc3nc2n(Cc2ccccc2)c1=N | · | 0.98 | 4% | 3 | 20 | 2.5*
C=CCc1c(C)nc2c(C(=O)O)cnn2c1C | i | 1 | 5% | 0 | 14 | 1.9
Cc1cccc(NC(=O)c2cc(NC(=O)c3ccco3)ccc2N2CCCCC2)c1 | · | 1 | 3% | 6 | 12 | 3*
COc1cccc(NC(=O)c2oc3ccccc3c2NC(=O)C(C)(C)C)c1 | i | 1.1 | 4% | 6 | 6 | 1.8
Cc1ccc(N2CCn3c2nc2c3c(=O)n(CCc3ccccc3)c(=O)n2C)cc1 | i | 1 | 10% | 9 | 18 | 2.4*
CCN(CC)CCSc1nc(O)c(C(C)C)c(=O)[nH]1 | i | 1 | 11% | 2 | 25* | 1.1
Cc1ccc(-c2nc(C#N)c(NCCc3ccccn3)o2)cc1 | i | 1 | 9% | 1 | 10 | 2.6*
CCOC(=O)c1cc2ccc(OC(=O)c3ccco3)cc2oc1=O | · | 1.2 | 7% | 9 | 5 | 3.7*
CCc1ccccc1N(C(=O)CCC(=O)Nc1cc(C)on1)C(C(=O)NC1CCCC1)c1ccco1 (stereo not drawn) | i | 0.98 | 5% | 4 | 9 | 1.1
COc1cccc(CC(NC(C)=O)C(=O)NC2CCN(c3nc(C)cc(C)c3C#N)CC2)c1 (stereo not drawn) | i | 1 | 5% | 7 | 9 | 1.1
COCC(C)NC(=O)c1cc(-c2ccccc2OC)on1 (stereo not drawn) | i | 1 | 7% | 7 | 14 | 1.2
CCOc1ccccc1C(=O)NCC(=O)OCC(=O)c1ccc2c(c1)OCCO2 | i | 1 | 9% | 0 | 26* | 1.1
Cc1sc(NC(=O)CSc2nnc(-c3ccc(F)cc3)o2)c(C#N)c1C | i | 1.1 | 8% | 16 | 7 | 1.1
COCCNc1oc(-c2ccccc2Cl)nc1C#N | i | 1.1 | 8% | 5 | 6 | 1.7
O=C(c1ccco1)N1CCN(C(=O)c2cnn3c(C(F)(F)F)cc(-c4cccs4)nc23)CC1 | · | 1.1 | 6% | 7 | 5 | 3.6*
O=C(Cc1c(C(=O)O)[nH]c2ccc(Cl)cc12)Nc1ccc2c(c1)OCCO2 | i | 1 | 1% | 4 | 0 | 1.1
CC(C)(Oc1ccc(Cl)cc1)C(=O)Nc1ccc2oc(-c3ccncc3)nc2c1 | · | 1.1 | 4% | 5 | 3 | 3.4*
COC(=O)c1[nH]c2cccc(OC)c2c1NC(=O)CN1CCC(C(N)=O)(N2CCCCC2)CC1 | · | 1 | 5% | 5 | 4 | 3.7*
Cc1cccc(C)c1NC(=O)Cn1c(=O)n(CCCC(=O)NCc2ccco2)c(=O)c2sccc21 | i | 1 | 6% | 5 | 13 | 1
CCOC(=O)Cn1nnnc1C(CC)N(Cc1cc2c(C)cc(C)cc2[nH]c1=O)C1CCCC1 (stereo not drawn) | i | 1 | 4% | 5 | 8 | 1.1
CCOC(=O)N1CCC(NC(=O)c2cc3cc4cc(OC)ccc4nc3o2)CC1 | · | 1.1 | 5% | 0 | 9 | 5.1*
Cc1nn(CCC(=O)O)c2nc(-c3cccnc3)cc(C(F)(F)F)c12 | · | 1.1 | 5% | 5 | 5 | 4.9*
